Only some compounds are listed: those with a hit (about 19% of all), similar ones and a draw of the others.
IL-1B inflam inh = blocks inflammasome-driven IL-1 beta release. THP-1 LPS/ATP IL-1B secretion, AlphaLISA, 16 h; active compounds read low. activity change, % at 57.5 µM. AID 743279. 360,000 compounds, 4.7% hits; in the data active = activity change below about -50%; inconclusive = mostly about -30% to -49%
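Secreted IL-1B measured by AlphaLISA bead assay after 16 h compound exposure of THP-1 cells; compounds (final up to 57.5 uM) added 1 h before LPS (250 ng/mL) and ATP (1.25 mM) stimulation; lower signal means less secretion.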
DT40 TDP1 CPT = DT40-hTDP1 cell growth loss with CPT; Potency, µM (series often up to 46.2 µM), actives largely listed as inhibitors; chicken DT40 Tdp1-/-;hTDP1 cells + 20 nM CPT, ATP luminescence, 48 h; 420,000 compounds, 12% hits; AID 686979; also: nearly all actives have a fitted effect of over 55% in size
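Chicken DT40 Tdp1-/- cells complemented with human TDP1, 400 cells/well, exposed to compounds plus 20 nM camptothecin for at least 48 h at 37 C; viability read as ATP content by CellTiter-Glo luminescence.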
Giardia killer = Giardia lamblia killing. Giardia lamblia trophozoite viability. activity change, % at 7.66 µM, hits read low. AID 540267. 340,000 compounds, 0.15% hits; in the data active = activity change below about -80%; inconclusive = between about -30% and that limit;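 also: parasites exposed to compound for two days anaerobically before the ATP read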
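Giardia lamblia trophozoites (100 cells/well) were incubated with compounds for 48 h at 37 deg C under anaerobic conditions. Viability was read as ATP content by one-step luminescence after 15-30 min at room temperature.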
DT40 TDP1 no CPT = qHTS for Inhibitors of human tyrosyl-DNA phosphodiesterase 1 (TDP1): qHTS in cells in absence of CPT; DT40 Tdp1-/- hTDP1 cells, no CPT, ATP luminescence, 48 h; 420,000 compounds, 15% hits; Potency, µM (series often up to 46.2 µM), actives largely listed as inhibitors; also: nearly all actives have a fitted effect of over 55% in size
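Chicken DT40 Tdp1-/- cells stably complemented with human TDP1 were seeded at 400 cells/well with DMSO in place of 20 nM camptothecin. After compound pinning, cells grew at least 48 hr at 37 °C; viability read by CellTiter-Glo luminescence.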
ELG1 repair inh = inhibitors of ELG1-dependent DNA repair in HEK293T cells. HEK293T ELG1-luciferase reporter, luminescence, 16 h; DNA damage induced by 5-fluorouridine. Potency, µM (titrated, usually from 46.1 µM), most hits filed as inhibitors. 330,000 compounds, 2.3% hits; also: nearly all actives have a fitted effect of over 55% in size
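5-Fluorouridine DNA damage + compound/DMSO, 2,000 cells/well, 16 h, 37 °C/5% CO2. ONE-Glo, 30 min RT, luminescence. Readout = decrease in reporter signal.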
TDP1 block = blocks human tyrosyl-DNA phosphodiesterase 1; recombinant TDP1, AlphaScreen DNA substrate cleavage; Q9NUW8; Potency, µM (top dose mostly 130 µM), most hits filed as inhibitors; AID 485290; 350,000 compounds, 0.28% hits; also: nearly all actives have a fitted effect of over 40% in size
Target sequence (Q9NUW8 whole entry, looked up): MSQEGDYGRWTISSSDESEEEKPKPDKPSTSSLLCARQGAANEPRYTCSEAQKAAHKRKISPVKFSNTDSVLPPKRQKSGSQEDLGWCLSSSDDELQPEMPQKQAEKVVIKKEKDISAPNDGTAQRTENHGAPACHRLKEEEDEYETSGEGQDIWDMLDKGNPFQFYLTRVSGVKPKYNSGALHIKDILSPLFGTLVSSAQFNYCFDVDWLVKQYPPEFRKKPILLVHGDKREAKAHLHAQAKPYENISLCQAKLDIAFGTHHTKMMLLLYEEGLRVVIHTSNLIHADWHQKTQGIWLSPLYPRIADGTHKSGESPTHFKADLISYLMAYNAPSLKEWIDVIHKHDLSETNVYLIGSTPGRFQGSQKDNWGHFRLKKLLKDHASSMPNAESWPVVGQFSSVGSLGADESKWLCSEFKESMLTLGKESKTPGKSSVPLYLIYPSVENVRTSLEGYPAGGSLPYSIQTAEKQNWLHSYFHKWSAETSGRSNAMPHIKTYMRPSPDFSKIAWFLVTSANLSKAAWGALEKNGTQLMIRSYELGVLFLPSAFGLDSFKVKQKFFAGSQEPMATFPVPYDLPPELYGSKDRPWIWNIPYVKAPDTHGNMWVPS
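AlphaScreen read-out: signal falls as enzyme removes the 3' tyrosine-FITC from a 5'-biotinylated DNA oligo (15 nM, 5 min, RT). Enzyme was E. coli-made recombinant Tdp1 at 1 nM, exposed to compound for 15 min beforehand; beads 10 ug/ml, 10 min.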
Of the large screens only hits and unclear results are named; the others gave an inactive call. Unless noted, calls follow the shape of the dose curve; as a rule, active = well fitted curve in the direction sought with a large enough effect; inconclusive = small, poorly fitted or top-dose-only effect, or another doubt; inactive = no such curve, though single readings can be large; an effect the other way counts as inactive or inconclusive.

Cc1ccc(S(=O)(=O)N2CCN(S(C)(=O)=O)C2C)cc1 (stereo not drawn)	none (no result: TDP1 block)
COc1ccccc1OCc1nc2ccccc2[nH]1	ELG1 repair inh inconclusive
COCCn1c(=O)[nH]c2cc(C(=O)NCCN3CCN(c4ccc(OC)cc4)CC3)ccc2c1=O	DT40 TDP1 no CPT inconclusive, ELG1 repair inh 9.2µM
COc1ccc(CCNCC(O)COc2cccc(Br)c2)cc1 (stereo not drawn)	IL-1B inflam inh -59, DT40 TDP1 CPT inconclusive, DT40 TDP1 no CPT inconclusive
Cc1ccccc1CS(=O)(=O)c1ccc(C(=O)N2CCOCC2)cc1[N+](=O)[O-]	IL-1B inflam inh -87.9, DT40 TDP1 CPT inconclusive, DT40 TDP1 no CPT 11.6µM
O=C(N/N=C\c1ccc(CNS(=O)(=O)c2ccccc2)o1)C(=O)Nc1ccc(F)cc1	DT40 TDP1 CPT inconclusive, DT40 TDP1 no CPT inconclusive
Cc1cccc(NC(=O)c2cc3c(=O)n4ccccc4nc3s2)c1	DT40 TDP1 CPT inconclusive, DT40 TDP1 no CPT inconclusive, ELG1 repair inh inconclusive, TDP1 block 79µM
Cc1cc(C)n(C2CC(=O)N(c3ccc(Cl)c(Cl)c3)C2=O)n1 (stereo not drawn)	none
CCCN(CCC)Cc1cc(=O)oc2cc(C)cc(C)c12	DT40 TDP1 CPT inconclusive, DT40 TDP1 no CPT inconclusive (no result: Giardia killer, ELG1 repair inh, TDP1 block)
Cc1ccc(CNC(=O)C2CCN(c3nc4ccc(C)cc4[nH]3)CC2)cc1	DT40 TDP1 CPT inconclusive, DT40 TDP1 no CPT inconclusive (no result: IL-1B inflam inh, Giardia killer, ELG1 repair inh)
CCN(C(=O)Cn1c(=O)n(Cc2ccccc2)c(=O)c2c1c1cc(OC)ccc1n2C)c1ccccc1	none (no result: IL-1B inflam inh, Giardia killer, ELG1 repair inh)
O=C1C(Nc2ccccc2)=C/C(=N/S(=O)(=O)c2cccs2)c2ccccc21	IL-1B inflam inh -99, DT40 TDP1 CPT 2.9µM, DT40 TDP1 no CPT 4.6µM, ELG1 repair inh 6.5µM
O=C(NCc1ccccn1)c1cnn(-c2ncc3c(n2)-c2ccccc2CC3)c1C1CC1	DT40 TDP1 no CPT inconclusive (no result: IL-1B inflam inh, Giardia killer, ELG1 repair inh, TDP1 block)
O=C(COc1cccc(NC(=O)c2ccccc2)c1)c1ccccc1	DT40 TDP1 CPT 16µM, DT40 TDP1 no CPT inconclusive
COC(=O)C1CCN(C(=O)c2oc3c(Cl)cc(C)cc3c2C)CC1	DT40 TDP1 CPT inconclusive, DT40 TDP1 no CPT 21µM, ELG1 repair inh inconclusive
CCn1cc(C(=O)O)c(=O)c2cc(F)c(N3CCNC(C)C3)c(F)c21 (stereo not drawn)	DT40 TDP1 CPT 15µM, DT40 TDP1 no CPT inconclusive (no result: IL-1B inflam inh, Giardia killer, ELG1 repair inh)
O=C(CSc1nc2ccccc2c(=O)[nH]1)Nc1ccc([N+](=O)[O-])cc1	DT40 TDP1 CPT inconclusive, DT40 TDP1 no CPT inconclusive, ELG1 repair inh 18µM
Nc1ncnc2c1ncn2[C@@H]1O[C@H](CNS(=O)(=O)c2cc3ccccc3s2)[C@@H](O)[C@H]1O	DT40 TDP1 CPT inconclusive, DT40 TDP1 no CPT inconclusive, ELG1 repair inh inconclusive
CCC1CN(C(=O)C2CCN(S(=O)(=O)c3c(C)noc3/C=C/c3ccc(C)cc3)CC2)c2cc(C)ccc2O1 (stereo not drawn)	none (no result: IL-1B inflam inh, Giardia killer, ELG1 repair inh)
Cc1cc(C(=O)Nc2cccc(-c3nc(CNC(=O)c4sc(C)nc4C)c(C)o3)c2)c(C)o1	DT40 TDP1 no CPT 20.6µM (no result: IL-1B inflam inh, Giardia killer, ELG1 repair inh, TDP1 block)
COC(=O)[C@@]12CCCCN1[C@H](c1ccc(-c3cc(C(C)=O)cs3)c(OC)c1)[C@H]1C(=O)N(C)C(=O)[C@H]12	DT40 TDP1 CPT 4.1µM, DT40 TDP1 no CPT 2.9µM, ELG1 repair inh inconclusive
Cc1nc2cc(CC(=O)O)ccc2o1	none
CCOc1ccc(NC(=S)NC(=O)c2cccnc2)c([N+](=O)[O-])c1	none
Cc1cccc(NC(=O)c2cc(S(=O)(=O)N3CCc4ccccc43)cn2C)c1	none (no result: TDP1 block)
O=C1CCCC=C1[C@@H](O)CCOC(c1ccccc1)(c1ccccc1)c1ccccc1	none (no result: IL-1B inflam inh, DT40 TDP1 CPT, Giardia killer, DT40 TDP1 no CPT, ELG1 repair inh)
CS(=O)(=O)N(CC(=O)N1CCN(Cc2ccc3c(c2)OCO3)CC1)Cc1ccc(Cl)cc1	DT40 TDP1 CPT 11µM, DT40 TDP1 no CPT inconclusive, ELG1 repair inh 12µM
COc1ccc(NC(=O)CCc2nc(-c3ccccc3F)no2)cc1	DT40 TDP1 CPT inconclusive, DT40 TDP1 no CPT 2.6µM

Bioassay records from PubChem.
